Experimental data: PubChem BioAssay AID651568 (National Center for Advancing Translational Sciences (NCATS), 2012)
Out of some 1,200 compounds screened, about 55 (5%) were called active. Not shown: some 15% with an inconclusive outcome. Calls come from the whole dose curve; as a rule, active = well fitted inhibition curve with a large enough effect; inconclusive = small, poorly fitted or top-dose-only effect; inactive = no such curve, though single readings can be large or run the other way. The sample as a whole holds a higher share of actives than the screen did.

Assay: qHTS Assay to Find Inhibitors of Chronic Active B-Cell Receptor Signaling: Hit Validation in Renilla Reporter Assay; note: nearly all actives have a fitted effect of over 70% in size
Conditions: TMD8 IkB-Renilla luciferase reporter, NF-kB signaling; series mostly up to 57.5 µM; activity change, negative = inhibition: at the top concentration
From the text: Diffuse large B-cell lymphoma (DLBCL) is the most common category of non-Hodgkin lymphoma, with ~20,000 new cases per year in the United States. DLBCL should be regarded as a collection of different neoplasms. Microarray gene expression analysis has defined two principal types of DLBCL, named for their similarity to normal B cell stages or activation states: a germinal center B-cell (GCB) type, and an activated B-cell (ABC) type. In ABC-DLBCL, a constitutive high-level activity of the NF-kappaB family of transcription factors has been observed (1) and NF-kappaB target genes are more highly expressed in ABC primary tumors than in GCB tumors. Functional studies have shown a constitutive high-level activity of the IkappaB (inhibitor of kappa-B) kinase (IKK) complex. […] Further analysis of DLBCL primary tumors for NF-kappaB target gene expression imply that although CARD11 is required for constitutive IKK activity in all ABC-DLBCL lines, mutations in CARD11 may be the root cause of IKK activation only in lines or tumors with such mutations. In other words, CARD11 mutations may explain NF-kappaB activation in only 10% of ABC-DLBCL cases. […] This process has been termed 'chronic active BCR signaling' (CABS). The goal of this screen is to find small-molecule inhibitors of the CABS pathway found in ABC-DLBCL lines using a cell-based assay that measures IkappaBalpa stability, which has already been extensively validated in the OCI-Ly3 line (PubChem AID:445; REF: 4). […] Hits from the primary screen were tested in this orthogonal secondary assay. NIH Molecular Libraries Probe Production Network [MLPCN] NIH Chemical Genomics Center [NCGC] MLPCN Grant: R03 DA031086 PI Name: Dr. R. Eric Davis
The IkB-Photinus/Renilla reporter assay differs from the primary assay in that the reporters are constitutively expressed, and based on luciferases that are different from the click beetle luciferases and each other. These differences should help to eliminate artifactual sources of activity specific to the primary assay. This assay uses the Dual-Glo substrate from Promega; extensively validated in a 96-well format, it could be converted to a smaller-well format. All lines needed for the IkB-Photinus/Renilla assay have already been prepared and extensively validated
% is set by controls: 0 for no effect and ±100 for the full control effect; potency is the fitted concentration of half-maximal effect.

Question: With CCOc1ccccc1NS(=O)(=O)c1ccc(-c2cnc(C3CC3)o2)cc1 as the compound, how does the “activity change, negative = inhibition” value read?
Answer: -5.07% (inactive)

Question: With Cc1ccc(NC(=S)NC(=O)C2CC2)cc1Cl as the compound, how does the “activity change, negative = inhibition” value read?
Answer: 2.69% (inactive)

Question: For O=C(CCl)Nc1cc(S(=O)(=O)N2CCCCCC2)ccc1Cl, which “activity change, negative = inhibition” value is on record?
Answer: -87.8% (inactive)

Question: With C=CCn1c(SCC(=O)Nc2cccc(S(N)(=O)=O)c2)nc2sc(C)c(C)c2c1=O as the compound, how does the “activity change, negative = inhibition” value read?
Answer: 5.08% (inactive)

Question: Which Potency does the source give for Cc1ccc(C)c(-n2c3nc(=O)[nH]c(=O)c-3cc3cc([N+](=O)[O-])ccc32)c1 here?
Answer: 16.9 µM (active)

Question: With COC(=O)C1=C(C)NC(C)=C(C(=O)OC)C1/C=C/c1ccccc1 as the compound, how does the “activity change, negative = inhibition” value read?
Answer: 22.2% (inactive)

Question: For O=c1cc(-c2ccccc2)[nH]c2ccccc12, which “activity change, negative = inhibition” value is on record?
Answer: 1.97% (inactive)

Question: Which “activity change, negative = inhibition” value does the source give for C/C(=N\NC(=O)c1c([N+](=O)[O-])c(C)nn1C)c1ccc(NC(=O)C2CCCC2)cc1 here?
Answer: 5.23% (inactive)

Question: With CCOC(=O)c1[nH]c(C)c(C(=O)c2cc(F)ccc2F)c1C as the compound, how does the “activity change, negative = inhibition” value read?
Answer: -10.3% (inactive)

Question: For O=C(/C=C/c1ccco1)NC(=S)Nc1cccc(-c2nc3ccccc3o2)c1, which “activity change, negative = inhibition” value is on record?
Answer: 9.24% (inactive)

Question: Which “activity change, negative = inhibition” value does the source give for COc1ccc2cc(C3c4cc(OC)c(OC)cc4CCN3C(=O)c3ccco3)c(=O)[nH]c2c1 (configuration not stated) here?
Answer: 0.254% (inactive)

Question: For CCc1ccc(NC(=O)C(C)OC(=O)/C=C/c2ccc(O)c(OC)c2)cc1 (configuration not stated), which “activity change, negative = inhibition” value is on record?
Answer: -16.3% (inactive)

Question: With O=C(NN=C(c1ccccc1)c1ccccn1)c1ccccc1 as the compound, how does the Potency read?
Answer: 26.9 µM (active)

Question: With CC(C)N=C(NS(=O)(=O)c1ccccc1)C(Cl)(Cl)Cl as the compound, how does the Potency read?
Answer: 26.9 µM (active)

Question: With COc1ccc(S(=O)(=O)Nc2cc3c(C(C)=O)c(C)oc3c3ccccc23)cc1 as the compound, how does the “activity change, negative = inhibition” value read?
Answer: 24.7% (inactive)

Question: Which “activity change, negative = inhibition” value does the source give for Cc1ccc(C(=O)c2cc([N+](=O)[O-])ccc2N2CCCCC2)cc1 here?
Answer: 0.979% (inactive)

Question: For COc1ccc(C(=O)n2c(-c3ccco3)nc3ccccc32)cc1, which “activity change, negative = inhibition” value is on record?
Answer: 3.66% (inactive)

Question: With COc1ccccc1C(=O)Nc1ccccc1SC(=O)c1ccccc1OC as the compound, how does the Potency read?
Answer: 23.9 µM (active)

Question: For CCOc1ncccc1C(=O)N1CCN(c2cc(Cl)ccc2C)CC1, which “activity change, negative = inhibition” value is on record?
Answer: -5.04% (inactive)

Question: With N=C1SCC(=O)N1c1ncc(Cc2ccccc2Cl)s1 as the compound, how does the Potency read?
Answer: 8.49 µM (active)

Question: With COc1cccc(C(=O)Nc2cc(NC(=O)c3cccs3)ccc2C)c1OC as the compound, how does the “activity change, negative = inhibition” value read?
Answer: 12.1% (inactive)

Question: With O=C(/C=C/c1ccc(O)cc1)c1ccc(O)cc1O as the compound, how does the Potency read?
Answer: 10.7 µM (active)

Question: Which “activity change, negative = inhibition” value does the source give for COc1cccc(/C=N/Nc2nc(Nc3ccccc3)nc(-n3nc(C)cc3C)n2)c1O here?
Answer: -13.7% (inactive)

Question: With Cc1ccc(OCCN2C(=O)C(=O)c3cc(C)ccc32)cc1 as the compound, how does the “activity change, negative = inhibition” value read?
Answer: -29.2% (inactive)

Question: Which “activity change, negative = inhibition” value does the source give for CCOC(=O)c1c(C)n(C)c2ccc(OC)c(NC(=O)CN3CCC4(CC3)OCCO4)c12 here?
Answer: 0.686% (inactive)

Question: For CCOC(=O)C1=C(C)NC(C)=C(C(=O)OCC)C1/C=C/c1ccccc1, which “activity change, negative = inhibition” value is on record?
Answer: 12.9% (inactive)

Question: Which Potency does the source give for CN(C)c1nc(=NCc2ccco2)ss1 here?
Answer: 16.9 µM (active)

Question: With COc1cc2c(cc1OC)-c1cc(Nc3ccc(C)cc3)nc(=O)n1CC2 as the compound, how does the “activity change, negative = inhibition” value read?
Answer: -18.8% (inactive)

Question: Which “activity change, negative = inhibition” value does the source give for O=C(/C=C\c1ccco1)Nc1cc([N+](=O)[O-])ccc1F here?
Answer: -0.37% (inactive)

Question: With COc1ccc(N(C(=O)c2ccccc2C)S(=O)(=O)c2cccs2)cc1 as the compound, how does the “activity change, negative = inhibition” value read?
Answer: 12.6% (inactive)

Question: Which “activity change, negative = inhibition” value does the source give for COc1cc(OC)cc(C(=O)NCC(=O)Nc2ccc(-c3ccccc3)cc2)c1 here?
Answer: -2.62% (inactive)

Question: Which “activity change, negative = inhibition” value does the source give for Cc1noc(C)c1CSc1ncnc2ccccc12 here?
Answer: -12.4% (inactive)

Question: For COCCn1c(-c2cccc([N+](=O)[O-])c2)nc2c1c(=O)[nH]c(=O)n2Cc1ccccc1, which “activity change, negative = inhibition” value is on record?
Answer: -17.5% (inactive)

Question: With COc1cc(NC(=S)NC(=O)c2ccccc2F)ccc1NC(=O)c1ccco1 as the compound, how does the “activity change, negative = inhibition” value read?
Answer: -16.4% (inactive)

Question: For c1ccc(C2=Nn3c(nnc3-c3n[nH]c4c3CCC4)SC2)cc1, which “activity change, negative = inhibition” value is on record?
Answer: -11.8% (inactive)

Question: With COc1cc(/C=C\C(=O)OCn2nnc3ccccc3c2=O)cc(OC)c1OC as the compound, how does the “activity change, negative = inhibition” value read?
Answer: 3.59% (inactive)

Question: Which “activity change, negative = inhibition” value does the source give for COc1ccc(-c2cnnn2-c2ccc(NC(=O)c3ccc(S(=O)(=O)N4CCCCC4)cc3)cc2)cc1OC here?
Answer: 9.05% (inactive)

Question: Which Potency does the source give for CN(C)c1nc(=Nc2cccc(Cl)c2)ss1 here?
Answer: 10.7 µM (active)

Question: Which Potency does the source give for Cc1cccc(NS(=O)(=O)c2ccc(C3CCCCC3)cc2)n1 here?
Answer: 13.5 µM (active)

Question: With O=C(/C=C/c1ccccc1)c1ccc(NC2=NCCCS2)cc1 as the compound, how does the Potency read?
Answer: 21.3 µM (active)

Question: Which “activity change, negative = inhibition” value does the source give for COc1ccc(C(=O)NN(C)c2nc(C(F)(F)F)nc3ccccc23)cc1 here?
Answer: -4.63% (inactive)

Question: With COc1cc(OC)cc(C(=O)NCc2ccc3c(c2)CCN3C(=O)c2ccccc2)c1 as the compound, how does the “activity change, negative = inhibition” value read?
Answer: 2.99% (inactive)

Question: Which “activity change, negative = inhibition” value does the source give for COc1ccc(NC(=S)N/N=C/c2ccc(F)cc2)cc1OC here?
Answer: 2.21% (inactive)

Question: For CCc1cc2c(SCC(=O)Nc3ccc(NC(C)=O)cc3)ncnc2s1, which “activity change, negative = inhibition” value is on record?
Answer: 8.38% (inactive)

Question: With CCc1c(C)c(C#N)c2nc3ccccc3n2c1Cl as the compound, how does the Potency read?
Answer: 0.953 µM (active)

Question: For CCOc1cc(Br)c(C=O)cc1OCC, which “activity change, negative = inhibition” value is on record?
Answer: -3.14% (inactive)

Question: Which “activity change, negative = inhibition” value does the source give for CCCC(=O)Nc1ccc2c(c1)nc(CN1CCN(C(=O)OCC)CC1)n2CC here?
Answer: -1.03% (inactive)

Question: For Cc1ccc(C(=O)c2cc([N+](=O)[O-])ccc2N2CCOCC2)c(C)c1, which “activity change, negative = inhibition” value is on record?
Answer: -2.34% (inactive)

Question: With CC(=O)Nc1nc2ccc(-c3nc4ccccc4o3)cc2s1 as the compound, how does the “activity change, negative = inhibition” value read?
Answer: -15.1% (inactive)

Question: For C#C[C@]1(O)CC[C@H]2[C@@H]3CCc4cc(O)ccc4[C@H]3CC[C@@]21C, which “activity change, negative = inhibition” value is on record?
Answer: -9.49% (inactive)

Question: With Cn1c(=O)[nH]c(=O)c2c1nc(SCC(N)=O)n2Cc1cccc(Br)c1 as the compound, how does the “activity change, negative = inhibition” value read?
Answer: 3.59% (inactive)

Question: With Cc1ccc(COC(=O)c2cc([N+](=O)[O-])ccc2N2CCOCC2)cc1 as the compound, how does the “activity change, negative = inhibition” value read?
Answer: -17.5% (inactive)
